Experiment [1] concerns the target Tyrosine-protein kinase receptor UFO (Homo sapiens) (UniProt P30530). The note with it: at 1 µM.
The target in experiment [2] is Tyrosine-protein kinase Blk (Homo sapiens) (UniProt P51451). The note with it: at 0.1 µM.
For experiment [3] the target is unchanged. The note with it: at 1 µM.
For experiment [4], the target named is T1, Cytoplasmic tyrosine-protein kinase BMX (Homo sapiens) (UniProt P51813).
T1 sequence (whole entry): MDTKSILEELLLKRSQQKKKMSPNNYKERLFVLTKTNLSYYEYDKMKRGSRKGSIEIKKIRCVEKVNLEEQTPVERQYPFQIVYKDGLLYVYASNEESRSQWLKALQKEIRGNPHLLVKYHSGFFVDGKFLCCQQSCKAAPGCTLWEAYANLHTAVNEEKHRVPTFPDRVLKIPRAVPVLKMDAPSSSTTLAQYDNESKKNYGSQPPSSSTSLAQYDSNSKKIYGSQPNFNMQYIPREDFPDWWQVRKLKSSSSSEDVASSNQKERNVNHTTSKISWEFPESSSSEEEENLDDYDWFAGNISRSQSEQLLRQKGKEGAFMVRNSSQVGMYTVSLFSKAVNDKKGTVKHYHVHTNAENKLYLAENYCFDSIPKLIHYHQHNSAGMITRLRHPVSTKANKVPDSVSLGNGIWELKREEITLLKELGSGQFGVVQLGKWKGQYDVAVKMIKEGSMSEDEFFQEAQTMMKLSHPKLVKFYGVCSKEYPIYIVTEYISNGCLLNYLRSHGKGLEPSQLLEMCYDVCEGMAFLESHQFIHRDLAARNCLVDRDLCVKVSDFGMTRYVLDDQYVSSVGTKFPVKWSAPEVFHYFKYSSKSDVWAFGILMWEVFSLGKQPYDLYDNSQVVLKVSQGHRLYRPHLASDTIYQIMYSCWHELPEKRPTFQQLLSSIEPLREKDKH
As to conditions: at 0.1 µM.

In experiment [5] the target is T1, Cytoplasmic tyrosine-protein kinase BMX (Homo sapiens). The note with it: at 1 µM.
In experiment [6] the target is Protein-tyrosine kinase 6 (Homo sapiens) (UniProt Q13882). As to conditions: at 0.1 µM.
For experiment [7] the target is unchanged. The note with it: at 1 µM.
Experiment [8] deals with Tyrosine-protein kinase BTK (Homo sapiens) (UniProt Q06187). The note with it: at 0.1 µM.
Experiment [9] shares this target. The note with it: at 1 µM.
Experiment [10] deals with Tyrosine-protein kinase CSK (Homo sapiens) (UniProt P41240). The note with it: at 0.1 µM.

We go through 17 molecules from ChEMBL document CHEMBL1961873, “Compounds: GSK PKIS; Assays: Nanosyn kinase panel” (2012).

Tyrosine-protein kinase BTK (Homo sapiens), sequence (Q06187 whole entry): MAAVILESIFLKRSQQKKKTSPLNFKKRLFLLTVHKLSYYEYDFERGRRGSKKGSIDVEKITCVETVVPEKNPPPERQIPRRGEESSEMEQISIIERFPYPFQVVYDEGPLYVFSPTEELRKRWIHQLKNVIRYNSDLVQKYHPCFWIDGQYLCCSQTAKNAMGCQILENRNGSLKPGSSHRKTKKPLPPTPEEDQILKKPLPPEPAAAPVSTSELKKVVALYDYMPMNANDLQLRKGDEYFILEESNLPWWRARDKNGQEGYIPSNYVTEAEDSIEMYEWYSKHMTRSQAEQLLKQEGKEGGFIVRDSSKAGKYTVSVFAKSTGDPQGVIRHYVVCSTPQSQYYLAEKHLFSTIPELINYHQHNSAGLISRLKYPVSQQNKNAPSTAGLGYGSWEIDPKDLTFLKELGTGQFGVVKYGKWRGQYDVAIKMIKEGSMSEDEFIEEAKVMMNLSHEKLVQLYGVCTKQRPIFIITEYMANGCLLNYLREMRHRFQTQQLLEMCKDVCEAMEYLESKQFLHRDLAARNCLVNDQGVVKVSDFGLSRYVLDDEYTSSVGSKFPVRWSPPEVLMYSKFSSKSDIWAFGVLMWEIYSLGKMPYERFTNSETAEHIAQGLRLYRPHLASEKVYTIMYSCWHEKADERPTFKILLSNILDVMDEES
Tyrosine-protein kinase receptor UFO (Homo sapiens), sequence (P30530 whole entry): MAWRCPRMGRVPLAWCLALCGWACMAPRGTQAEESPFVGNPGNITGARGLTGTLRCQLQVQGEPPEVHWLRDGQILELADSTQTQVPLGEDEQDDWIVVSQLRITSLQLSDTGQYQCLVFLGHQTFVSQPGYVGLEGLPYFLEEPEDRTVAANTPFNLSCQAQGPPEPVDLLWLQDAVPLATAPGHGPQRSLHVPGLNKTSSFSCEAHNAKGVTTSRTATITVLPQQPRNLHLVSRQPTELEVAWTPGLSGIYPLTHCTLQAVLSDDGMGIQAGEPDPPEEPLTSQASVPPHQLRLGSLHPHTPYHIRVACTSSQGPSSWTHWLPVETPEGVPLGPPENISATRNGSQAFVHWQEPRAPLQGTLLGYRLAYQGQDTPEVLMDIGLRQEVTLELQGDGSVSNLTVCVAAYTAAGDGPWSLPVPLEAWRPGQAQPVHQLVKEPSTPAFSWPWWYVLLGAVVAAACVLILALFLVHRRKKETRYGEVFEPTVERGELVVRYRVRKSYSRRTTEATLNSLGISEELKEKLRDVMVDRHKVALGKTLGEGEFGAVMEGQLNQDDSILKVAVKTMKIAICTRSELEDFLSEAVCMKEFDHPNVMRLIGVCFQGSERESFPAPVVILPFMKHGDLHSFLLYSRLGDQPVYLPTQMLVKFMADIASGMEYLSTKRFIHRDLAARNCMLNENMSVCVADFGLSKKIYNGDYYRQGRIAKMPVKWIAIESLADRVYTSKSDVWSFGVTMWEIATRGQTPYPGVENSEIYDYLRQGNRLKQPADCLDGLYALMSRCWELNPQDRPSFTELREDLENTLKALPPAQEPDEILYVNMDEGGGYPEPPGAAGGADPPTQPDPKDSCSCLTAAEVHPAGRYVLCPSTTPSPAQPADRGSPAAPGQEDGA
Tyrosine-protein kinase Blk (Homo sapiens), sequence (P51451 2-505 limits assumed): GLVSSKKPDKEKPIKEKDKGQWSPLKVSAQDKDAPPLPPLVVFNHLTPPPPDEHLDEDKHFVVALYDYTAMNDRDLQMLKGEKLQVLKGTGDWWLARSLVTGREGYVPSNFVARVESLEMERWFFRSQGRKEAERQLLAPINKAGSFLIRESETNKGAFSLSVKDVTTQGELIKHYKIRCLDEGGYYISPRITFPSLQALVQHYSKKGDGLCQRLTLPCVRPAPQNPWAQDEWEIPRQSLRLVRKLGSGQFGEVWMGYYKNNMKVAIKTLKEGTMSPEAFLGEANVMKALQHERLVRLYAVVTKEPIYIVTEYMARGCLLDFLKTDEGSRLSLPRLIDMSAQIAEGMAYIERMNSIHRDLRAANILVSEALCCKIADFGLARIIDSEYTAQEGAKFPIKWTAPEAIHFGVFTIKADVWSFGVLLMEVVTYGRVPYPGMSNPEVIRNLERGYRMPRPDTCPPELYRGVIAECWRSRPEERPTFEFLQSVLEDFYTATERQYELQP
Protein-tyrosine kinase 6 (Homo sapiens), sequence (Q13882 whole entry, looked up): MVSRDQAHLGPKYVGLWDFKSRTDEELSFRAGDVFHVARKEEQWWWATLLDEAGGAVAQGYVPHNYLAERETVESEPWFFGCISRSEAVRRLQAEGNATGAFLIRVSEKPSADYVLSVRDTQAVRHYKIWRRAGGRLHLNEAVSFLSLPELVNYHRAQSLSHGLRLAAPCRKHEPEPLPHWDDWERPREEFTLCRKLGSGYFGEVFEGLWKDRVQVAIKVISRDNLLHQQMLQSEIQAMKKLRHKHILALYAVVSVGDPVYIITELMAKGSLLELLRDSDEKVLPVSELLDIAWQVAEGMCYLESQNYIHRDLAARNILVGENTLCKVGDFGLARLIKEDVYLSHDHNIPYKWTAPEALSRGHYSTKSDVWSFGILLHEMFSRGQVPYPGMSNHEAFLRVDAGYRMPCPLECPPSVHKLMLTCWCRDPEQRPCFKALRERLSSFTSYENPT
Tyrosine-protein kinase CSK (Homo sapiens), sequence (P41240 2-450 limits assumed): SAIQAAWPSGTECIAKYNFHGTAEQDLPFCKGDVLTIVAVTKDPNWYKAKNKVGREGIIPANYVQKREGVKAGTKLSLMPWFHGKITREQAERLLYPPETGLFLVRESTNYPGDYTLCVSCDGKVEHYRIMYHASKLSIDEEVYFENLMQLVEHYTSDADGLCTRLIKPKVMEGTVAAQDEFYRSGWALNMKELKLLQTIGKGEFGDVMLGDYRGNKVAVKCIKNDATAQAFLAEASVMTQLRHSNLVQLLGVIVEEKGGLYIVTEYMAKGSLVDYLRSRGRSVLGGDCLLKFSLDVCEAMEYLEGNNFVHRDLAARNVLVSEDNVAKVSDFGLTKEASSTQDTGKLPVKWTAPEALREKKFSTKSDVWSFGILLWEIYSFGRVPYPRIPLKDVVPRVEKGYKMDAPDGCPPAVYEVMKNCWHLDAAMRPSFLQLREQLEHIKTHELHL

With `COc1ccc(-c2coc3ncnc(N)c23)cc1`, the inhibition in experiment [1] was -2.11%; in experiment [2], 1.6%; in experiment [3], 5.06%; in [4] it was 7.73%; in [5], 6.07%; in experiment [6], 3.81%. The inhibition worked out at 11.8% in experiment [7], 0.04% in experiment [8], 2.7% in [9] and 2.45% in [10].
Turning to `CCCN1CCC=C(c2ccc(Nc3nc(Nc4ccccc4C(N)=O)c4cc[nH]c4n3)c(C)c2)C1`, the inhibition in [1] came to 58.1%; in experiment [2] it was 1.84%; in experiment [3], 9.78%; in [4] it was 3.95%; in experiment [5], 7.54%; in experiment [6], 1.91%. Besides, the inhibition was 17.4% in experiment [7], -2.03% in experiment [8], -0.62% in [9] and -1.32% in experiment [10].
As to `CC(=O)Nc1cccc(C#Cc2cncnc2Nc2ccc(OCc3cccc(F)c3)c(Cl)c2)n1`, the inhibition was 1.38% in experiment [1]; 1.94% in [2]; 1.82% in experiment [3]; 1.43% in experiment [4]; 0.97% in experiment [5]; -2.54% in experiment [6]. For the same molecule, the inhibition is 1.12% in experiment [7], 0.29% in experiment [8], 0.86% in experiment [9] and -1.09% in [10].
Turning to `CS(=O)(=O)Nc1ccc(N/C=C2\C(=O)Nc3ccccc32)cc1`, the inhibition in [1] is 4.47%; in experiment [2], 0.62%; in [3], 18.2%; in experiment [4], -1.58%; in experiment [5], 0.63%; in experiment [6] it was -4.62%. Moreover, the inhibition in experiment [7] is -2.23%; in experiment [8], -1.06%; in [9] it was -0.9%; in experiment [10] it was -9.22%.
With `Nc1nc(-c2ccccn2)c(-c2ccc3ncccc3n2)s1`, the inhibition in [1] was -4.26%; in experiment [2], 2.58%; in experiment [3], 1.8%; in experiment [4], -0.49%; in experiment [5] it was 3.73%; in experiment [6], 2.76%. Moreover, the inhibition in experiment [7] worked out at 7.02%; in [8], 1.06%; in experiment [9] it was 0.04%; in [10], 9.09%.
Turning to `CCn1c(-c2nonc2N)nc2c(C#CC(C)(C)O)nc(OC[C@@H](N)c3ccccc3)cc21`, the inhibition in experiment [1] is 3.03%; in [2] it was 0.59%; in experiment [3], 0.29%; in experiment [4], -0.32%; in [5] it was 0.02%; in [6] it was 0.79%. For the same molecule, the inhibition was -0.34% in experiment [7], -0.1% in [8], 1.72% in experiment [9] and -1.24% in [10].
As for `c1cnn2ncc(-c3ccnc(Nc4ccc5c(c4)OCCO5)n3)c2c1`, the inhibition came to 10.1% in experiment [1]; 3.13% in experiment [2]; 9.58% in experiment [3]; 1.58% in experiment [4]; 14.5% in experiment [5]; 6.27% in experiment [6]. In addition, the inhibition in experiment [7] turned out to be 13.7%; in experiment [8] it was 1.69%; in [9] it was 3.99%; in [10], 4.46%.
In the case of `O=C(Nc1n[nH]c2nc(-c3ccco3)c(Br)cc12)C1CC1`, the inhibition in [1] is -1.16%; in [2] it was 3.07%; in experiment [3], 20.5%; in [4], 7.33%; in experiment [5], 4.58%; in experiment [6], 6.01%. The inhibition in [7] was 3.67%; in experiment [8], -0.13%; in [9], 4.11%; in experiment [10], 6.94%.
Consider `CCn1c(-c2nonc2N)nc2cncc(C(=O)N3CC[C@H](N)C3)c21`, for which the inhibition in experiment [1] was -4.01%; in experiment [2], 2.69%; in experiment [3] it was 3.09%; in experiment [4], 2.23%; in [5], 0.56%; in [6] it was 4.5%. Moreover, the inhibition is 8.63% in experiment [7], -0.23% in experiment [8], -1.15% in experiment [9] and 5.91% in [10].
As for `CCn1c(-c2nonc2N)nc2c(N3CCCC3)nccc21`, the inhibition is 4.04% in experiment [1]; -1.15% in experiment [2]; -2.43% in experiment [3]; -2.04% in experiment [4]; -1.4% in experiment [5]; -1.28% in experiment [6]. For the same molecule, the inhibition in experiment [7] is -2.02%; in [8], 0.03%; in experiment [9], -1.53%; in experiment [10], -7.4%.
As for `O=C1NC(=O)C(c2ccccc2Cl)=C1Nc1cccc(O)c1`, the inhibition is -1.28% in experiment [1]; 1.66% in experiment [2]; 4.61% in experiment [3]; 2.35% in [4]; 4.21% in experiment [5]; 3.64% in [6]. Further, the inhibition in experiment [7] was 2.79%; in experiment [8], 0.01%; in experiment [9], 1.37%; in [10] it was 1.31%.
Turning to `COc1cc2ncn(-c3cc(OCc4ccccc4Cl)c(C(N)=O)s3)c2cc1OC`, the inhibition in experiment [1] was determined as 2.44%; in experiment [2], 1%; in [3] it was 23.1%; in experiment [4] it was 1.94%; in experiment [5] it was 4.4%; in experiment [6], 0.65%. In addition, the inhibition in [7] is 7.77%; in experiment [8] it was -0.87%; in experiment [9] it was 1.14%; in experiment [10], 0.5%.
Turning to `CCn1c(-c2nonc2N)nc2cnc(Oc3cccc(NC(=O)c4ccc(OCCN5CCOCC5)cc4)c3)cc21`, the inhibition was -2.93% in experiment [1]; 2.22% in experiment [2]; 2.41% in experiment [3]; 0.58% in experiment [4]; 2.53% in experiment [5]; 0.94% in experiment [6]. Moreover, the inhibition is 4.32% in experiment [7], -1.45% in experiment [8], -2.04% in experiment [9] and 2.95% in [10].
As to `CCN1CCC(CC(=O)Nc2n[nH]c3nc(-c4cccs4)c(Br)cc23)CC1`, the inhibition in experiment [1] is 2.24%; in experiment [2], -1.4%; in experiment [3], 0.14%; in [4] it was -3.73%; in experiment [5], -1.1%; in [6] it was -3.07%. For the same molecule, the inhibition in experiment [7] is 0.94%; in [8], -1.38%; in experiment [9], 0.05%.
`O=C1Nc2ccc(C(=O)c3ccco3)cc2C1=Cc1cc(Cl)c(O)c(Cl)c1`: the inhibition in experiment [1] is -5.53%; in [2] it was 3.04%; in [3] it was 19.1%; in [4] it was -1.7%; in [5] it was 5.27%; in [6], 4.83%. For the same molecule, the inhibition is 6.88% in experiment [7], 1.4% in experiment [8], 1.76% in experiment [9] and 6.31% in experiment [10].
As for `Cc1cccc(-c2n[nH]cc2-c2ccc3ncccc3n2)n1`, the inhibition came out at 0.83% in experiment [1]; 1.31% in experiment [2]; 3.22% in [3]; 3% in experiment [4]; 0.92% in [5]; 0.3% in experiment [6]. For the same molecule, the inhibition in experiment [7] was 2.48%; in experiment [8], -0.91%; in experiment [9] it was -1.51%; in experiment [10], -1.25%.
As for `COc1ccc(COc2ccc(Cc3cnc(N)nc3N)cc2OC)cc1`, the inhibition in [1] was 8.25%; in experiment [2], 0.45%; in experiment [3], 0.47%; in experiment [4], 0.39%; in experiment [5], 2.06%; in experiment [6] it was -1.66%. Also, the inhibition in experiment [7] is -1.6%; in experiment [8], 0.23%; in experiment [9], 3.61%; in experiment [10] it was 0.54%.

What is called inhibition is the relative decrease from the control value, in per cent.
